Source: PubChem BioAssay AID624260 (Broad Institute, 2012)
In all, about 44,000 compounds went through this assay and about 30 (0.07%) were called active. Another 1% or so got no clear call; they are omitted. This is one part of a sample in which actives are shown more often than they occur. A number with no mark means an inactive call. No stated cut-off is given here; in the data, active means inhibition above about 54% (passing the limit was not always enough); inconclusive means no clear call, values can overlap the other calls.

Target: Histone-lysine N-methyltransferase NSD2 (Homo sapiens) (UniProt O96028)
Assay: NSD2 histone methyltransferase activity blockers – biochemical, plate reader, single point, primary screen (AID 624260);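 further: inhibitors reduce the monomethyl H3K36 fluorescence signal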
Conditions: NSD2-SET H3K36me1 DELFIA fluorescence, at 12.5 µM, stronger effect = higher value

Chain of Histone-lysine N-methyltransferase NSD2 (Homo sapiens) (O96028 whole entry, looked up): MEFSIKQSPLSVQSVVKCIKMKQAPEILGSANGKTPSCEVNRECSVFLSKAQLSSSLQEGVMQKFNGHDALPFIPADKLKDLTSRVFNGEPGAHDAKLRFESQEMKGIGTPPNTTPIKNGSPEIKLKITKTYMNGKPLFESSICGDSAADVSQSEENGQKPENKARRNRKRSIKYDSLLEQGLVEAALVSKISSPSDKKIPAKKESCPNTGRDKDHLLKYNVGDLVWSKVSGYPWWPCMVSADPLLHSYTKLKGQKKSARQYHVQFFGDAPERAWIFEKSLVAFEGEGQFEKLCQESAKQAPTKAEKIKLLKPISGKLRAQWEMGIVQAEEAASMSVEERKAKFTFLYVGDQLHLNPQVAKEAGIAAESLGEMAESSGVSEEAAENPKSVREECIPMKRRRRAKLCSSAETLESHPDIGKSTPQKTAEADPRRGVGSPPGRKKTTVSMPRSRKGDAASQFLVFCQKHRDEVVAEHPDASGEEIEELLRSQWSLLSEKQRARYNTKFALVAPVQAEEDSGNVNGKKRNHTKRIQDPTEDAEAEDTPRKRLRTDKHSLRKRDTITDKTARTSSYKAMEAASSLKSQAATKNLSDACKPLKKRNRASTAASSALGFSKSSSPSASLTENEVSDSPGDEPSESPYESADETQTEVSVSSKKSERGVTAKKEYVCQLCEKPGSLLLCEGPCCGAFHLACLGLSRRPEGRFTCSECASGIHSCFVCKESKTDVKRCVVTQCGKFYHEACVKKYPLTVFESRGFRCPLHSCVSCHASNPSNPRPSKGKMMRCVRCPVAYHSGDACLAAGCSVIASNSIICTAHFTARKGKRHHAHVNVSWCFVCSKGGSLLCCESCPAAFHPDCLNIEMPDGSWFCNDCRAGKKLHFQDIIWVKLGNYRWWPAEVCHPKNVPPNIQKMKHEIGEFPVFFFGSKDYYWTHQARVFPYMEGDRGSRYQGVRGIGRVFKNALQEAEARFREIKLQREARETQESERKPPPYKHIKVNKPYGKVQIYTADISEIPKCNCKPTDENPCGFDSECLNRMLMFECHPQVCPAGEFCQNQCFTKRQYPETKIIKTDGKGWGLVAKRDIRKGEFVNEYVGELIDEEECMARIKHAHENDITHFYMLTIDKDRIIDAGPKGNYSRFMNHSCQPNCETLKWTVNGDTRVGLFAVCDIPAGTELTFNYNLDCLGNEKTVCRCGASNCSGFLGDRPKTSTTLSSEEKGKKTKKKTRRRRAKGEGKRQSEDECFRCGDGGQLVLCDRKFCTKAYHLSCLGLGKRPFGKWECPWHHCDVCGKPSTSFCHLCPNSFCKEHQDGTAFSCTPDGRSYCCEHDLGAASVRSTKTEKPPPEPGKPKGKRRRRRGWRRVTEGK

| SMILES | inhibition |
| --- | --- |
| COc1cccc(CNC(=O)C[C@H]2CC[C@@H](NC(=O)C3CCC3)[C@@H](CO)O2)c1 | 2.46% |
| C[C@@H]1CCCCO[C@H](CN(C)Cc2ccc(Cl)c(Cl)c2)[C@@H](C)CN([C@@H](C)CO)C(=O)c2cc(NC(=O)Nc3ccccc3)ccc2O1 | -6.5% |
| O=C(C[C@@H]1C[C@@H]2c3cc(NC(=O)c4ccc5c(c4)OCO5)ccc3O[C@@H]2[C@@H](CO)O1)NCC1CC1 | 0.538% |
| CC(=O)N(C)C[C@H]1Oc2ncc(C#Cc3ccc(F)cc3)cc2C(=O)N([C@H](C)CO)C[C@@H]1C | 3.93% |
| CCC(=O)N(C)C[C@@H]1Oc2cc(-c3ccc(OC)cc3)ccc2S(=O)(=O)N([C@@H](C)CO)C[C@H]1C | 1.75% |
| CCC(=O)N(C)C[C@@H]1Oc2cc(C#CCOC)ccc2S(=O)(=O)N([C@@H](C)CO)C[C@@H]1C | 4.65% |
| C[C@H](CO)N1C[C@H](C)[C@@H](CN(C)C(=O)C2CCCCC2)Oc2cc(C3=CCCC3)ccc2S1(=O)=O | -2.1% |
| C[C@@H]1CN([C@@H](C)CO)C(=O)c2cc(-c3ccncc3)cnc2O[C@@H]1CN(C)C(=O)C1CCCCC1 | 1.45% |
| C[C@H]1CN([C@@H](C)CO)C(=O)c2cc(-c3cccc(F)c3)cnc2O[C@@H]1CN(C)C(=O)c1ccccn1 | 3.24% |
| Cc1noc(C)c1NC(=O)N(C)C[C@@H]1Oc2ccc(NC(=O)Nc3cccc4ccccc34)cc2CC(=O)N([C@@H](C)CO)C[C@H]1C | -4.68% |
| C[C@H](NC(=O)C[C@@H]1CC[C@H](NC(=O)CN2CCOCC2)[C@H](CO)O1)c1ccccc1 | -3.53% |
| C[C@@H]1CN([C@@H](C)CO)S(=O)(=O)c2ccc(C#Cc3cccnc3)cc2O[C@@H]1CN(C)C(=O)CN(C)C | 0.378% |
| CCCC#Cc1cnc2c(c1)C(=O)N([C@@H](C)CO)C[C@@H](C)[C@@H](CN(C)Cc1ccccc1F)O2 | 4.92% |
| CC(=O)N(C)C[C@@H]1Oc2cc(-c3cccc(F)c3)ccc2S(=O)(=O)N([C@H](C)CO)C[C@H]1C | -1.69% |
| C[C@@H]1CN([C@H](C)CO)S(=O)(=O)c2ccc(C#CCN(C)C)cc2O[C@H]1CN(C)C(=O)CC1CC1 | 2.71% |
| C[C@H](CO)N1C[C@H](C)[C@H](CN(C)Cc2cccnc2)Oc2ncc(C3=CCCC3)cc2C1=O | 1.28% |
| COCC(=O)N(C)C[C@@H]1Oc2cc(C3=CCCC3)ccc2S(=O)(=O)N([C@@H](C)CO)C[C@H]1C | -2.03% |
| COc1ccccc1S(=O)(=O)N(C)C[C@@H]1Oc2cc(C#CCC3CCCC3)ccc2S(=O)(=O)N([C@H](C)CO)C[C@H]1C | -16.6% |
| C[C@@H]1CN([C@@H](C)CO)S(=O)(=O)c2ccc(Br)cc2O[C@@H]1CN(C)C(=O)CN(C)C | 16.9% |
| CCCC#Cc1cnc2c(c1)C(=O)N([C@H](C)CO)C[C@@H](C)[C@@H](CN(C)C(=O)C1CCOCC1)O2 | 11.1% |

| SMILES | inhibition |
| --- | --- |
| Cc1noc(C)c1S(=O)(=O)Nc1ccc2c(c1)CC(=O)N([C@@H](C)CO)C[C@@H](C)[C@H](CN(C)S(=O)(=O)c1cccs1)O2 | -2.26% |
| COc1ccc(-c2cnc3c(c2)C(=O)N([C@@H](C)CO)C[C@H](C)[C@H](CN(C)C(=O)Cc2cccnc2)O3)cc1 | -0.562% |
| COc1ccc(NC(=O)Nc2ccc3c(c2)[C@H]2C[C@H](CC(=O)NC4CCCC4)O[C@H](CO)[C@H]2O3)cc1 | -1.24% |
| C[C@@H]1CN([C@H](C)CO)C(=O)c2cc(C#Cc3ccncc3)cnc2O[C@H]1CN(C)Cc1ccncc1 | 6.93% |
| C[C@H](CO)N1C[C@H](C)[C@@H](CN(C)Cc2ccc(Cl)c(Cl)c2)Oc2ccc(NC(=O)Cn3cnnn3)cc2CC1=O | -4.84% |
| COc1ccc(NC(=O)Nc2ccc3c(c2)C(=O)N([C@@H](C)CO)C[C@@H](C)[C@H](CN(C)C(=O)CCC(F)(F)F)OCCCC[C@@H](C)O3)cc1 | -1.97% |
| C[C@@H]1CCCCO[C@H](CN(C)S(=O)(=O)c2ccc(Cl)cc2)[C@H](C)CN([C@H](C)CO)C(=O)c2cc(NC(=O)NC3CCCCC3)ccc2O1 | 5.74% |
| C[C@H](CO)N1C[C@H](C)[C@H](CN(C)C(=O)Cc2ccccn2)Oc2ncc(-c3cncnc3)cc2C1=O | -7.65% |
| COc1ccc(-c2cnc3c(c2)C(=O)N([C@@H](C)CO)C[C@@H](C)[C@H](CN(C)C)O3)cc1 | 9.08% |
| C[C@@H]1CN([C@H](C)CO)C(=O)c2cc(-c3ccc(F)cc3)cnc2O[C@@H]1CN(C)C(=O)C1CCC1 | 8.32% |
| O=C(C[C@@H]1C[C@@H]2c3cc(NS(=O)(=O)c4ccc(F)cc4)ccc3O[C@@H]2[C@@H](CO)O1)NCc1ccncc1 | 1.12% |
| COCC#Cc1cnc2c(c1)C(=O)N([C@H](C)CO)C[C@H](C)[C@H](CN(C)C(=O)Cc1cccnc1)O2 | -0.822% |
| C[C@H]1CN([C@@H](C)CO)C(=O)c2cc(C3=CCCCC3)cnc2O[C@H]1CN(C)Cc1ccncc1 | 3.39% |
| C[C@@H]1CN([C@@H](C)CO)C(=O)Cc2cc(NC(=O)Nc3ccc(C(F)(F)F)cc3)ccc2O[C@H]1CN(C)C(=O)Nc1ccc(F)cc1 | -13.8% |
| Cc1cc(C)c(/C=C2\C(=O)Nc3ccccc32)[nH]1 | -2.13% |
| COc1ccc(NC(=O)Nc2ccc3c(c2)[C@@H]2C[C@H](CC(=O)N4CCCCC4)O[C@H](CO)[C@@H]2O3)cc1 | 4.87% |
| C[C@@H]1CCCCO[C@@H](CN(C)C(=O)Cc2ccccc2)[C@H](C)CN([C@@H](C)CO)C(=O)c2cc(NC(=O)Nc3ccc4c(c3)OCO4)ccc2O1 | -3.09% |
| O=C(Nc1ccc2c(c1)[C@H]1C[C@@H](CC(=O)N3CCc4ccccc4C3)O[C@H](CO)[C@H]1O2)Nc1ccccc1F | 2.01% |
| Cc1ccc(S(=O)(=O)Nc2ccc3c(c2)C(=O)N([C@H](C)CO)C[C@@H](C)[C@@H](CN(C)C)OCCCC[C@@H](C)O3)cc1 | -3.71% |
| C/C=C/c1cnc2c(c1)C(=O)N([C@@H](C)CO)C[C@@H](C)[C@H](CN(C)Cc1cncnc1)O2 | 2.06% |

| SMILES | inhibition |
| --- | --- |
| C[C@H]1CN([C@@H](C)CO)C(=O)Cc2cc(NC(=O)Nc3cccc4ccccc34)ccc2O[C@@H]1CN(C)C | 1.05% |
| COc1ccc(S(=O)(=O)Nc2ccc3c(c2)C(=O)N([C@@H](C)CO)C[C@H](C)[C@@H](CN(C)S(=O)(=O)c2ccc(C)cc2)OCCCC[C@@H](C)O3)cc1 | -8.56% |
| C[C@@H]1CN([C@@H](C)CO)C(=O)c2c(c3ccccc3n2C)-c2ccccc2CO[C@@H]1CN(C)S(=O)(=O)c1ccc(F)cc1 | -1.17% |
| C[C@@H]1CN([C@H](C)CO)S(=O)(=O)c2ccc(C#CC(C)(C)O)cc2O[C@@H]1CN(C)Cc1ccccc1 | -5.05% |
| O=C(C[C@@H]1C[C@H]2c3cc(NS(=O)(=O)c4ccc(F)cc4)ccc3O[C@H]2[C@H](CO)O1)NCCc1ccccc1 | 4.07% |
| C[C@@H](NC(=O)C[C@H]1C[C@@H]2c3cc(NC(=O)C4CCC4)ccc3O[C@@H]2[C@@H](CO)O1)c1ccccc1 | -3.13% |
| COc1ccc(NC(=O)Nc2ccc3c(c2)C(=O)N([C@H](C)CO)C[C@@H](C)[C@H](CN(C)C(=O)Cc2ccccc2)OCCCC[C@H](C)O3)cc1 | -2.17% |
| O=C(C[C@H]1C=C[C@H](NC(=O)CN2CCOCC2)[C@@H](CO)O1)NCc1cccc(F)c1 | -94.1% |
| CC(=O)N(C)C[C@H]1Oc2ncc(C#CC3(O)CCCC3)cc2C(=O)N([C@@H](C)CO)C[C@@H]1C | 4.16% |
| C[C@@H]1CN([C@@H](C)CO)C(=O)Cc2cc(NS(=O)(=O)c3ccc(Cl)cc3)ccc2O[C@H]1CN(C)Cc1ccc(C(F)(F)F)cc1 | -12.4% |
| CC(C)CC#Cc1ccc2c(c1)O[C@H](CN(C)C(=O)c1cccnc1)[C@@H](C)CN([C@H](C)CO)S2(=O)=O | 0.112% |
| COc1ccc(S(=O)(=O)N(C)C[C@H]2OCCCC[C@H](C)Oc3ccc(NC(=O)Nc4ccc(F)cc4)cc3C(=O)N([C@@H](C)CO)C[C@H]2C)cc1 | -1.05% |
| C[C@H]1CN([C@@H](C)CO)S(=O)(=O)c2ccc(-c3cccc(C#N)c3)cc2O[C@H]1CN(C)CC1CC1 | 18.1% |
| CC(C)NC(=O)N(C)C[C@H]1Oc2ncc(-c3ccc(C(=O)N(C)C)cc3)cc2C(=O)N([C@H](C)CO)C[C@H]1C | 1.31% |
| CN1CCN(C(=O)C[C@H]2C[C@H]3c4cc(NC(=O)C5CCC5)ccc4O[C@H]3[C@H](CO)O2)CC1 | 5.87% |
| O=C(C[C@H]1C[C@@H]2c3cc(NC(=O)CC4CC4)ccc3O[C@@H]2[C@@H](CO)O1)NCc1cc(F)ccc1F | 9.35% |
| CCCNC(=O)N(C)C[C@H]1Oc2ncc(C#Cc3ccncc3)cc2C(=O)N([C@@H](C)CO)C[C@@H]1C | 4.58% |
| C[C@@H]1CN([C@@H](C)CO)S(=O)(=O)c2ccc(Br)cc2O[C@@H]1CN(C)C(=O)C1CCCCC1 | -6.34% |
